# According to PubChem BioAssay (NCATS):
# Records with an inconclusive call do not appear. Values without a mark were called inactive. Activity calls are given as the source filed them. Calls follow the shape of the dose curve; as a rule, active = well fitted cell-killing curve with a large enough effect; inconclusive = small, poorly fitted or top-dose-only effect, or effect the other way; inactive = no such curve, though single readings can be large or run the other way.
# Experiment: Quantitative High-Throughput drug screen in 47 multiple myeloma cell lines against the NCATS MIPE library collection: EJM_DSMZ cell viability assay (AID 1918926; also: nearly all actives have a fitted effect of over 30% in size)
# Details: EJM myeloma cell viability, CellTiter-Glo ATP, 48 h; series mostly up to 45.8 µM; viability, % of control: at the top concentration
# Text: PI: Beverly A. Mock Ph.D.
# Laboratory of Cancer Biology and Genetics,
# Center for Cancer Research, National Cancer Institute,
# National Institute of Health, Bethesda, Maryland
# Drug resistance and disease progression are common in multiple myeloma (MM) patients, underscoring the need for new therapeutic combinations. […] We hypothesized that effective combinations would reduce MYC expression and enhance p16 activity. […] These preclinical data identify potentially useful drug combinations for evaluation in drug-resistant MM and reveal potential mechanisms of combined drug sensitivity.
# Described herein is the primary MIPE qHTS used to cherrypick compounds. Validated compounds were then further tested for potential synergistic activiy.
# [1] Peat TJ, Gaikwad SM, Dubois W, Gyabaah-Kessie N, Zhang S, Gorjifard S, Phyo Z, Andres M, Hughitt VK, Simpson RM, Miller MA, Girvin AT, Taylor A, Williams D, D'Antonio N, Zhang Y, Rajagopalan A, Flietner E, Wilson K, Zhang X, Shinn P, Klumpp-Thomas C, McKnight C, Itkin Z, Chen L, Kazandijian D, Zhang J, Michalowski AM, Simmons JK, Keats J, Thomas CJ, Mock BA. Drug combinations identified by high-throughput screening promote cell cycle transition and upregulate Smad pathways in myeloma. Cancer Lett. 2023 Aug 1;568:216284. doi: 10.1016/j.canlet.2023.216284. Epub 2023 Jun 24. PMID: 37356470; PMCID: PMC10408729.
# SEQUENCE No. (e.g., 1, 2, 3, etc.); […] (e.g., Cells, Incubation, Reagent, etc.); VALUE and DESCRIPTION.
# 1; Cells; 5 uL; white, solid bottom 1536-well Greiner assay plate.
# 2; Compounds; 23 nL; Kalypsis pin tool (Wako USA) equipped with a 1536-well pin head to transfer to the assay plates.
# 3; Incubation; 48 hours; 37C incubation.
# 4; Reagent;5uL; CellTiter Glo (Promega).
# 5; Detector; 425V; Luminescence; Viewlux PerkinElmer.
# NOTES (numbers refer to Sequence numbers above)
# 1. The cell-based screening methods employed in this study were like those previously published. Briefly, the corresponding myeloma cell lines were screened in 1,536-well plates with 500 cells, 5-uL per well for inhibition of cell viability (assessed by measuring ATP levels with CellTiterGlo).
# 2. NCATS MIPE 4.0 library of approved and investigational drugs were added using the Kalypsis pin tool. Wells treated with DMSO only for 100% viability and media only wells for 0% viability were used as controls.
# 3. The assay plates were covered and incubated for 48 hours in a 37C, 5% CO2 incubator with controlled humidity.
# 4. After 48 hours, CellTilter-GloTM luminescent substrate mix (Promega) reagent was added to the assay plate and plates we incubated for 5 min at room temperature.
# 5. Signal was measured as median relative luminescence units on a ViewLux (PerkinElmer) multiplate reader.
# [1] Heske CM, Davis MI, Baumgart JT, Wilson K, Gormally MV, Chen L, Zhang X, Ceribelli M, Duveau DY, Guha R, Ferrer M, Arnaldez FI, Ji J, Tran HL, Zhang Y, Mendoza A, Helman LJ, Thomas CJ. Matrix Screen Identifies Synergistic Combination of PARP Inhibitors and Nicotinamide Phosphoribosyltransferase (NAMPT) Inhibitors in Ewing Sarcoma. Clin Cancer Res. 2017 Dec 1;23(23):7301-7311. doi: 10.1158/1078-0432.CCR-17-1121. Epub 2017 Sep 12. PMID: 28899971; PMCID: PMC6636827.
# Potency is read from the fitted curve at half-maximal effect.
Structure (SMILES),"viability, % of control [%]",Potency
O=C1CCC[C@@H]2[C@H]3CCCN4CCC[C@@H](CN12)[C@@H]34,91.7,–
COc1cc2cc(c1Cl)N(C)C(=O)C[C@H](OC(=O)C(C)C)[C@]1(C)O[C@H]1[C@H](C)[C@@H]1C[C@@](O)(NC(=O)O1)[C@H](OC)C=CC=C(C)C2,24.4,–
C[C@@H]1[C@H](O)[C@@H](C)C=CC=CCCC=CC=CC=CC=C[C@H](O[C@H]2O[C@@H](C)[C@H](O)[C@@H](N)[C@@H]2O)CC2O[C@](O)(C[C@@H](O)[C@H](O)CC[C@@H](O)C[C@@H](O)C[C@@H](O)CC(=O)O[C@H]1C)C[C@H](O)[C@H]2C(=O)O,106,–
CC(=O)OCC1=C(C(=O)O)N2C(=O)[C@@H](N)[C@@H]2SC1,81.7,–
C1=C2CCCN[C@H]2[C@@H]2C[C@H]1[C@@H]1CCCCN1C2,92.7,–
CCOC(=O)c1c(C(C#N)=CN)c2ccc(Cl)c(Cl)c2n1C,92.8,–
COC1=CC(C)=C[C@@H](C)[C@@H](O)[C@@H](C)CC(C)=CC=C[C@H](OC)[C@H]([C@@H](C)[C@@H](O)[C@H](C)[C@@]2(O)C[C@@H](O)[C@H](C)[C@@H](C(C)C)O2)OC1=O,–,18.7 µM (active)
NC1CC1c1ccccc1 (stereo not given),119,–
CN(C)NC(=O)CCC(=O)O,98.7,–
Cc1ccccc1-n1c(Cn2cnc3c(N)ncnc32)nc2cccc(C)c2c1=O,–,4.18 µM (active)
COc1ccc(N(C(=O)Oc2c(C)cccc2C)c2ccnc(Nc3ccc(N4CCN(C)CC4)cc3)n2)c(OC)c1,–,0.743 µM (active)
CC(=CCCC1=CCC(C2=CC(=O)OC2O)OC1O)CCC1=C(C)CCCC1(C)C (stereo not given),97.1,–
COc1ccc2c(c1)CN(C)CC2c1ccc(Cl)c(Cl)c1 (stereo not given),–,18.7 µM (active)
NC1=NC(=O)N2CC12 (stereo not given),91.3,–
CC(C)[C@]12O[C@@H]1[C@@H]1O[C@]13[C@]1(O[C@H]1C[C@@H]1C4=C(CC[C@@]13C)C(=O)OC4)[C@H]2O,13.5,–
CC(=Cc1csc(C)n1)[C@@H]1C[C@H]2O[C@]2(C)CCC[C@H](C)[C@@H](O)[C@@H](C)C(=O)C(C)(C)[C@@H](O)CC(=O)O1,69.9,–
O=c1[nH]c2ccccc2n1C1CCN(Cc2ccc(-c3[nH]c4cc5ncnc5cc4nc3-c3ccccc3)cc2)CC1,–,20.9 µM (active)
CC[C@@]1(O)C(=O)OCc2c1cc1n(c2=O)Cc2cc3ccccc3nc2-1,–,0.209 µM (active)
O=S(=O)(F)Cc1ccccc1,102,–
CCOC(=O)c1cncn1[C@H](C)c1ccccc1,100,–

Structure (SMILES),"viability, % of control [%]",Potency
CC(O)=C(C#N)C(=O)Nc1cc(Br)ccc1Br,–,7.43 µM (active)
C[C@H]([C@H](O)CCC(C)(C)O)[C@H]1CC[C@@]2(O)C3=CC(=O)[C@@H]4C[C@@H](O)[C@@H](O)C[C@]4(C)[C@@H]3CC[C@]12C,92.7,–
O=C(Nc1ccncc1)C(=O)c1cn(Cc2ccc(Cl)cc2)c2ccccc12,–,3.72 µM (active)
C[C@]12CC[C@H]3[C@@H](CCC4=CC(=O)CC[C@@]43C)[C@H]1CC[C@H]2OC(=O)CCC1CCCC1,–,16.6 µM (active)
C[C@]12COC(=O)C[C@@H]1CC[C@@H]1[C@H]2CC[C@@]2(C)[C@H]1CC[C@]2(C)O,103,–
O=C1C=CC[C@@H]2[C@H]3CCCN4CCC[C@@H](CN12)[C@@H]34,93.9,–
CC(=O)N(C)c1cccc(-c2ccnc3c(C(=O)c4cccs4)cnn23)c1,101,–
CN(C)[C@@H]1C(=O)C(C(N)=O)=C(O)[C@@]2(O)C(=O)C3=C(O)c4c(O)cccc4[C@@](C)(O)[C@H]3[C@H](O)[C@@H]12,82.8,–
C#C[C@]1(O)C=C[C@@H]2[C@@H]3CCC4=CC(=O)CC[C@@H]4[C@H]3CC[C@@]21CC,92.6,–
CC(C)(C)[C@]1(O)C[C@@H]2OC(=O)C[C@@]23C(=O)O[C@@H]2OC(=O)[C@H](O)C213 (stereo not given in full),101,–
COc1ccc(CC2NCCc3cc(OC)c(OC)cc32)cc1OC (stereo not given),71,–
CC(C)(C)c1cc(C=C(C#N)C#N)cc(Br)c1O,–,23.5 µM (active)
CC1=NN=C(c2ccc(N)cc2)c2cc3c(cc2C1)OCO3,85.8,–
O=C(Oc1ccc([N+](=O)[O-])cc1)N1CCN(Cc2cccc(Oc3ccccc3)c2)CC1,101,–
CC1(N2CCC(n3c([C@@H]4CCCNC4)nc4ccccc43)CC2)CCCCCCC1,80.5,–
O=S(=O)(CC1CS1)c1ccc(Oc2ccccc2)cc1 (stereo not given),–,20.9 µM (active)
COCC1(CO)C(=O)C2CCN1CC2 (stereo not given),–,20.9 µM (active)
CC(C)[C@H]1C(=O)N[C@H](CO)Cc2c[nH]c3cccc(c23)N1C,106,–
C[C@@H]1CC[C@H]2[C@@H](C)C(=O)O[C@@H]3O[C@@]4(C)CC[C@H]1[C@]32OO4,80.6,–
COc1cccc2c1[C@]13CCN(CC4CC4)[C@H](C2)[C@]1(OC)CCC(=O)C3,104,–
